# IDE exosite FP = insulin-degrading enzyme (human) exo-site inhibition; P14735; purified IDE, FL-6b probe fluorescence polarization; active compounds read low; z-score at 20 µM; hit rate 6.3% among 17,000; AID 1259349;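 active = z-score of -3 or lower, meaning strong loss of probe binding signal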;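 note: His-tagged human IDE residues 42-1019 made in E. coli with 30 nM FL-6b probe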
# Target sequence (P14735 42-1019 limits assumed): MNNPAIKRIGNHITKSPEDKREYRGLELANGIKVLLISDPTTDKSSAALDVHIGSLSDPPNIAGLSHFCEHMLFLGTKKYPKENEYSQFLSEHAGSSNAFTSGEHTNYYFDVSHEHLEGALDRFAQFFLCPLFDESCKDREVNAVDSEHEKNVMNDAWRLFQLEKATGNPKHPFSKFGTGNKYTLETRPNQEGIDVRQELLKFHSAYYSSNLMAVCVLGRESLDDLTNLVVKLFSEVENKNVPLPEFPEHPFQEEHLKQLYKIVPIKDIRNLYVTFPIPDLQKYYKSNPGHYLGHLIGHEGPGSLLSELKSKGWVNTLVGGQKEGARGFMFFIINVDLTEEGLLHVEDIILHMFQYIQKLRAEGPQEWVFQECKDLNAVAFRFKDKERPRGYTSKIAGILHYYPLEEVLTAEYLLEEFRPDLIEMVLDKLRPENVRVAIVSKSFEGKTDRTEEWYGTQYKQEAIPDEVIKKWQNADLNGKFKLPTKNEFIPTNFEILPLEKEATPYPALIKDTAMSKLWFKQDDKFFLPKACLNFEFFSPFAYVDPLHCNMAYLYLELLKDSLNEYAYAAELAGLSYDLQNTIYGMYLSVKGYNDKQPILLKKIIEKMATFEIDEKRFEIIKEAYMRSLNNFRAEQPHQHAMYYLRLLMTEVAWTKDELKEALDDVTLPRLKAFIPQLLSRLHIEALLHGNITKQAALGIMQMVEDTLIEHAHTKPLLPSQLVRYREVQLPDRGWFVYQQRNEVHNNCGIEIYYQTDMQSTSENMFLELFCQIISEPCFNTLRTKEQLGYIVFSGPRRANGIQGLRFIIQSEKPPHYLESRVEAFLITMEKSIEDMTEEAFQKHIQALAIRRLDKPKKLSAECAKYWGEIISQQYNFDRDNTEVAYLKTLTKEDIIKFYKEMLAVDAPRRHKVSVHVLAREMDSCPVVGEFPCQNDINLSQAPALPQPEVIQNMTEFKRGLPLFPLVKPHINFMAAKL
# An asterisk follows results filed as active; ! = a repeat was not active. This excerpt belongs to a sample that is enriched for hits.
SMILES,IDE exosite FP
CN1CCN(C(=O)C[C@H]2CC[C@@H]3[C@H](COC[C@@H](O)CN3C(=O)Nc3ccc4c(c3)OCO4)O2)CC1,2.2
CO[C@H]1CN(C)C(=O)c2cc(NC(=O)c3ccc(Oc4ccccc4)cc3)ccc2OC[C@H](C)NC[C@H]1C,-14*!
COc1ccc2c3c([nH]c2c1)[C@H](CO)N(Cc1ccccn1)CC31CN(C(=O)CC2CC2)C1,-0.017
Cc1cccc(-c2ccc([C@@H]3[C@@H](CO)N4CCCCN(S(=O)(=O)c5ccccc5F)C[C@H]34)cc2)c1,0.5
CCCC#Cc1ccc([C@@H]2[C@H]3CN(C(=O)c4cccnc4)CC(=O)N3[C@H]2CO)cc1,-0.027
CN(C)CC#Cc1ccc([C@@H]2[C@H]3CN(C(=O)Nc4cc(F)ccc4F)CCCCN3[C@H]2CO)cc1,1.1
O=C(CN1CCOCC1)N1CCCCN2[C@H](C1)[C@@H](c1ccc(C#Cc3ccccc3)cc1)[C@@H]2CO,-6.6*
O=C(c1ccncc1)N1CC(=O)N2[C@H](C1)[C@H](c1ccc(-c3ccccc3)cc1)[C@@H]2CO,1.3
CCCC#Cc1ccc([C@@H]2[C@H](CO)N3C(=O)CN(S(=O)(=O)c4ccccc4C)C[C@@H]23)cc1,-2.3
CO[C@@H]1CC[C@@H]2CCOc3c(C#N)cccc3C(=O)N(C)C[C@@H](OC)[C@@H](C)C(=O)N(C)C[C@@H]1O2,-0.16
CS(=O)(=O)N1CC(=O)N2[C@H](CO)[C@H](c3ccc(C#Cc4ccccc4)cc3)[C@@H]2C1,-5.4*
O=C(c1cnccn1)N1CC(=O)N2[C@H](C1)[C@H](c1ccc(-c3cccc(F)c3)cc1)[C@@H]2CO,-0.65
O=C(c1ccccn1)N1CC(=O)N2[C@H](C1)[C@H](c1ccc(C#CCc3ccccc3)cc1)[C@@H]2CO,0.049
CS(=O)(=O)N1CC(=O)N2[C@@H](CO)[C@H](c3ccc(C#CCc4ccccc4)cc3)[C@@H]2C1,3.2
O=C(Cc1ccccn1)N1CC2(C1)[C@@H](c1ccccc1)[C@H](CO)N2C(=O)c1ccncc1,-3.6*
N#C[C@H]1[C@H](c2ccc(C#Cc3ccc(F)cc3)cc2)[C@H](CO)N1C(=O)Cc1ccncc1,-0.035
COc1cccc(C#Cc2ccc([C@H]3[C@H]4CN(C(=O)c5ccncc5)CC(=O)N4[C@H]3CO)cc2)c1,-1.6
CC(=O)NC[C@@H]1[C@@H](c2ccc(-c3cccc(F)c3)cc2)[C@@H](CO)N1C(C)=O,2.2
OC[C@@H]1[C@H](c2ccc(-c3ccc(F)cc3)cc2)[C@@H]2CN(CCC(F)(F)F)CCCCN12,0.33
O=C(C1CCOCC1)N1CC(=O)N2[C@H](CO)[C@@H](c3ccc(C#CC4CCCCC4)cc3)[C@H]2C1,0.64
Cc1cccc(-c2ccc([C@@H]3[C@@H](CO)N4C(=O)CN(C(=O)Cc5ccccn5)C[C@H]34)cc2)c1,-5.7*
N#C[C@@H]1[C@@H](c2ccccc2C2=CCCCC2)[C@H](CO)N1C(=O)CN1CCOCC1,0.98
OC[C@@H]1[C@@H](c2ccc(C#CC3CCCC3)cc2)[C@H]2CN(CCC(F)(F)F)CCCCN12,1.7
CCCC#Cc1ccc([C@@H]2[C@@H](CO)N3CCCCN(Cc4cccnc4)C[C@@H]23)cc1,3.1
O=C(CC1CC1)N1CC(=O)N2[C@H](CO)[C@@H](c3ccc(/C=C/c4ccccc4)cc3)[C@@H]2C1,-1.2
SMILES,IDE exosite FP
OC[C@H]1[C@H]2c3ccccc3NC[C@H]2N1CC1CCOCC1,2.4
Cc1ccccc1-c1ccc(C2[C@@H]3CN(Cc4cncnc4)C[C@H]2N3)cc1 (stereo not given in full),-2.6
CCS(=O)(=O)N1CCCCN2[C@@H](CO)[C@@H](c3ccc(-c4ccc(C(=O)N(C)C)cc4)cc3)[C@@H]2C1,-1.2
O=C(Nc1cccc(F)c1)N1CC(=O)N2[C@H](C1)[C@@H](c1ccc(-c3ccccc3)cc1)[C@@H]2CO,-1.6
Cc1cccc(S(=O)(=O)N2C[C@H]3[C@@H](c4ccccc42)[C@@H](CO)N3C(=O)c2ccccc2)c1,0.35
O=C(NC[C@H]1[C@H](c2ccccc2)[C@H](CO)N1C(=O)Cc1ccncc1)C1CCC1,-0.43
COc1ccc(C#Cc2ccc([C@H]3[C@@H](CO)N4C(=O)CN(C(C)=O)C[C@H]34)cc2)cc1,1.7
OC[C@@H]1[C@H](c2ccc(-c3ccccc3)cc2)[C@H]2CN(Cc3ccccn3)CCCCN12,-0.24
C[C@@H]1CN([C@@H](C)CO)C(=O)c2cc(/C=C/c3ccccc3)cnc2O[C@@H]1CN(C)S(=O)(=O)c1ccccc1F,-4*
COCC(=O)N1[C@H](CO)[C@H](c2ccc(C#Cc3ccccc3F)cc2)[C@@H]1C#N,-2.3
O=C(Nc1ccccc1F)N1CCCCN2[C@H](CO)[C@@H](c3ccc(/C=C/c4ccccc4)cc3)[C@H]2C1,-1.7
COc1ccccc1CNC(=O)C[C@@H]1C[C@H]2c3cc(NC(=O)C4CCC4)ccc3O[C@H]2[C@H](CO)O1,-0.57
CCS(=O)(=O)N1CC(=O)N2[C@H](CO)[C@@H](c3ccc(-c4cccc(F)c4)cc3)[C@@H]2C1,-3.2*
COc1ccc(-c2ccc([C@H]3[C@@H](CO)N4C(=O)CN(C(=O)C5CCC5)C[C@@H]34)cc2)cc1,1.7
O=C(CC1CC1)N1CC2(C1)[C@H](c1ccccc1)[C@H](CO)N2C(=O)c1ccccn1,-1.2
O=C(NCC[C@@H]1CC[C@@H](NC(=O)c2ccncc2)[C@H](CO)O1)Nc1ccc(Cl)cc1,1.2
COCc1cn(CC[C@@H]2CC[C@@H](NC(=O)Nc3c(C)noc3C)[C@H](CO)O2)nn1,-0.021
COc1ccc(-c2ccc([C@H]3[C@H](CO)N4C(=O)CN(C(=O)c5cccnc5)C[C@@H]34)cc2)cc1,-1.8
COc1cccc(-c2ccc([C@H]3[C@H]4CN(S(=O)(=O)c5cccs5)CCCCN4[C@H]3CO)cc2)c1,0.23
CCCNC(=O)N1CC(=O)N2[C@H](CO)[C@@H](c3ccc(C#Cc4ccccc4)cc3)[C@@H]2C1,-6.9*
O=C(Cc1cccnc1)N1CC(=O)N2[C@H](C1)[C@@H](c1ccc(/C=C/c3ccccc3)cc1)[C@@H]2CO,-4.7*
Cc1cccc(-c2ccc(C3[C@@H]4CN(C(=O)Cc5ccncc5)C[C@H]3N4)cc2)c1 (stereo not given in full),0.11
C/C=C/c1ccc([C@H]2[C@@H](CO)N[C@@H]2CNC(=O)Cc2ccccc2)cc1,0.74
CC(C)(O)C#Cc1ccc([C@H]2[C@@H](CO)N3CCCCN(C(=O)c4cccnc4)C[C@@H]23)cc1,1.1
COc1cccc(-c2ccc([C@@H]3[C@@H](CO)N4C(=O)CN(C(=O)C5CC5)C[C@H]34)cc2)c1,-5.2*
SMILES,IDE exosite FP
CC(=O)N1[C@H](CO)[C@@H](c2ccccc2)[C@H]1CN(C(=O)NC(C)C)C1CCCC1,3.6
OC[C@H]1[C@@H](c2ccc(-c3ccccc3F)cc2)[C@H]2CN(Cc3cncnc3)CCCCN21,-3.2*
C[C@H]1CCc2cnnn2COCCNC1=O,1.4
COCC(=O)N1CC2(CCN(C(=O)c3cccnc3)CC2)c2c([nH]c3cc(OC)ccc23)[C@H]1CO,-0.52
COc1cccc(C#Cc2ccc([C@@H]3[C@@H](CO)N4C(=O)CN(C(C)=O)C[C@@H]34)cc2)c1,-7.5*
C[C@H](CO)N1C[C@H](C)[C@@H](CN(C)CC2CC2)Oc2ccc(NC(=O)CCC(F)(F)F)cc2CC1=O,-0.17
CS(=O)(=O)N1[C@H](C#N)[C@H](c2ccccc2-c2ccccc2F)[C@H]1CO,-0.99

# Compound activity as filed in PubChem.
